Test results reported in PubChem BioAssay AID1851 (National Center for Advancing Translational Sciences (NCATS), 2009).
Screen size: about 16,000 compounds; about 5,700 (36%) were called active. Another 24% or so got no clear call; they are omitted. The list shows a part of the results. A number with no mark means an inactive call. The call rests on the fitted dose curve; in most records, active means well fitted curve in the direction sought with a large enough effect; inconclusive means small, poorly fitted or top-dose-only effect, or effect the other way; inactive means no such curve, though single readings can be large or run the other way.

Target: Cytochrome P450 1A2 (Homo sapiens) (UniProt P05177)
Assay: Cytochrome panel assay with activity outcomes
Details: recombinant CYP, pro-luciferin dealkylation, luminescence, p450-cyp1a2; series mostly up to 57.1 µM
On the % scale 0 is the no-effect control and ±100 the full control effect.

Chain of Cytochrome P450 1A2 (Homo sapiens) (P05177 whole entry, looked up): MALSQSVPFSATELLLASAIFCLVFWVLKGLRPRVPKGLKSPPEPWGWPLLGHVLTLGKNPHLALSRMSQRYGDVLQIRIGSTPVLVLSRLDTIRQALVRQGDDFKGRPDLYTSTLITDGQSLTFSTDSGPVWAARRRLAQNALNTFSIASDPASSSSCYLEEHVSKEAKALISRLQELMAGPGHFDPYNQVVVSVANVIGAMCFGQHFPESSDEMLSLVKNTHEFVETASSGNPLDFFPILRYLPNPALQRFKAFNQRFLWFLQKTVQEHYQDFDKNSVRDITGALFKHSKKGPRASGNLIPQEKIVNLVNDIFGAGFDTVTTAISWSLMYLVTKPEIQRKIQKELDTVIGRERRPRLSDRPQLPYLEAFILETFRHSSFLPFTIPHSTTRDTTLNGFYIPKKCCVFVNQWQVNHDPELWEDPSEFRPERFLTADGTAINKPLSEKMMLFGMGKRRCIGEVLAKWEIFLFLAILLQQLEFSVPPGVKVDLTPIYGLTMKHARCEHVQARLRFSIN

SMILES | activity, negative = inhibition | AC50
Fc1ccc2nc(Nc3nc4c(s3)CCCC4)sc2c1 |  | 1.58 µM (active)
Cc1cc(C)n(-c2nc(SCCN(C)C)c3c4c(sc3n2)CCCC4)n1 |  | 14.1 µM (active)
O=C(Nc1ccc(Cl)c(C(F)(F)F)c1)C1CCCN(S(=O)(=O)c2cnc[nH]2)C1 (centres undefined) |  | 15.8 µM (active)
CC(=O)N1CC2(CC2)CC1c1ccccc1 (centres undefined) |  | inactive
CC1CCN(c2ccc(S(=O)(=O)Nc3cc(C(=O)O)cc(C(=O)O)c3)cc2[N+](=O)[O-])CC1 |  | inactive
O=C(/C=C/c1ccccc1Cl)NCCN1CCOCC1 |  | inactive
O=C(O)c1cc2cc(Cc3cccnc3)ccc2o1 |  | inactive
COc1ccc(Oc2c(C=O)c3ccccc3n2C)cc1 |  | 14.1 µM (active)
Cc1cccc(CN(C)CCc2ccccn2)c1 |  | inactive
CCOc1nc(NCCc2ccc(OC)c(OC)c2)nc(NC(C)(C)CO)n1 |  | 5.01 µM (active)
CCO[P@]1(=O)OC[C@@H]2O[C@H](n3cnc4c(N)ncnc43)[C@H](O)[C@@H]2O1 | -15.6% [at 2.29 µM] | 
CCC(=O)NC(NCC1CCCO1)C(Cl)(Cl)Cl (centres undefined) |  | inactive
Nc1cc(N)nc(SCC(=O)c2ccccc2)n1 |  | inactive
COc1ccc(CNn2c(C)nc3ccccc3c2=O)cc1 |  | 12.6 µM (active)
Cc1cc(N)ccc1NC(=O)c1ccccc1 |  | 3.16 µM (active)
O=C(Nc1ccc(-c2nc3ccccc3o2)cc1)c1ccc(N2CCOCC2)c([N+](=O)[O-])c1 |  | inactive
C=CCNC(=O)C1CCN(S(=O)(=O)CC)CC1 |  | inactive
C=CCOc1cccc(CNn2cn[nH]c2=S)c1 |  | 3.16 µM (active)
CCCNC(=O)OC[C@@H]1O[C@H](CCON=C(C)C)C=C[C@@H]1Oc1ccc(OC)cc1 | -2.59% [at 11.4 µM] | 
Cc1cc(-c2cccc([N+](=O)[O-])c2)nc2ccc3ccccc3c12 |  | 0.631 µM (active)
N/N=C1/c2ccccc2N[C@H]1OC(=O)Nc1cccc(Cl)c1 |  | 0.794 µM (active)
CCCOc1ccc(C(=O)CCNc2ccc(C)c(Cl)c2)cc1 |  | 0.891 µM (active)
COc1cccc(C(=O)/C=C/c2ccc(SC)cc2)c1 |  | 2.51 µM (active)
CC[C@@H]1OC(=O)[C@H](C)[C@H](O[C@@H]2C[C@](C)(OC)[C@H](O)[C@H](C)O2)[C@H](C)[C@H](O[C@@H]2O[C@@H](C)C[C@@H](N(C)C)[C@@H]2O)[C@](C)(O)C[C@H](C)[C@@H]2N[C@H](COCCOC)O[C@H]([C@@H]2C)[C@]1(C)O | -13% [at 25.6 µM] | 
CCOc1cc(NC(=S)NCC2CCCO2)c(OCC)cc1NC(=O)c1ccccc1C (centres undefined) |  | inactive

SMILES | activity, negative = inhibition | AC50
C/C(=N\O)c1ccc2[nH]ccc2c1 |  | 4.47 µM (active)
Cc1ccc(S(=O)(=O)N[C@H](C(=O)Oc2ccc3c(C(F)(F)F)cc(=O)oc3c2)c2ccccc2)cc1 |  | 1.78 µM (active)
COc1cc2nc3c(c([Si](C)(C)C(C)(C)C)c2cc1OC)Cn1c-3cccc1=O |  | 5.01 µM (active)
C#CCCCO/N=C1/[C@H]2O[C@@H]2[C@@H](O)[C@H]2[C@H]1CCn1c(=O)n(C)c(=O)n12 | -0.0514% [at 11.4 µM] | 
COc1cccc(-c2[nH]nc3c2C(c2ccc(C)o2)C(C#N)=C(N)O3)c1 (centres undefined) |  | 1.58 µM (active)
S=C(S)NCCN1CCNCC1 | -7.09% [at 11.4 µM] | 
COc1ccc(CNc2ncncc2-c2cccnc2)c(OC)c1 |  | 3.16 µM (active)
CCn1c(SCc2ccc(C)cc2)nnc1-c1nn(-c2ccccc2)ccc1=O |  | inactive
COc1ccc(C(C(=O)NC2CCCCC2)N2CCC3(CC2)OCCO3)cc1 (centres undefined) |  | inactive
CCNC(=S)NNC(=O)c1cc(C2CC2)nc2ccccc12 |  | 8.91 µM (active)
CCOC(=O)CSc1n[nH]c(-c2cccnc2)n1 |  | 2.51 µM (active)
CCCSc1cc(N2CCCC2)nc(-c2ccccc2)n1 |  | 0.631 µM (active)
CC(C)(C)C1CCC(OCC(O)CN2CCN(c3ccccc3)CC2)CC1 (centres undefined) |  | inactive
CC(C)OC(=O)C1=C2SCC(=O)N2C(N)=C(C#N)C1 |  | 1.26 µM (active)
COc1cc(OC)c2c(c1)C(=O)c1cc(OC)cc(OC)c1C2=O |  | 2 µM (active)
COc1cc(/C=N/Nc2snc(SC)c2C#N)cc(OC)c1OC |  | 4.47 µM (active)
Nc1nc(SCc2ccccc2Cl)cc(C(=O)O)n1 | 6.21% [at 2.29 µM] | 
Cc1ccc(S(=O)(=O)NCCn2c(C)cc3ccccc32)cc1 |  | 15.8 µM (active)
O=C(Oc1ccccc1)N1CCC[C@@]2(CCN(c3ncccn3)C2)C1 |  | 12.6 µM (active)
C[C@@H]1C[C@@H]2[C@H]3CCC4=CC(=O)C=C[C@]4(C)[C@]3(F)[C@@H](O)C[C@@]2(C)[C@@]1(O)C(=O)CO |  | inactive
C=CCOC(=O)/C(=C\c1cccc2ccccc12)NC(=O)c1ccccc1 |  | 7.08 µM (active)
CC1CCN(CC(=O)Nc2cccc([N+](=O)[O-])c2)CC1 |  | inactive
CN=C1S/C(=C\c2ccc(Sc3ccc(Cl)cc3)o2)C(=O)N1C |  | 3.55 µM (active)
CCc1cc2c(=O)c(-c3nc4ccccc4[nH]3)coc2cc1OC(=O)N1CCOCC1 |  | inactive
Cc1ccc(Sc2ccc(NC(=O)c3ccc(S(C)(=O)=O)cc3Cl)cc2)cc1 |  | inactive

SMILES | activity, negative = inhibition | AC50
Nc1c(O)cccc1C(=O)C[C@@H](N)C(=O)O | -7.38% [at 25.6 µM] | 
CCOC(=O)C1=C(C)Nc2ncnn2C1c1cccnc1 (centres undefined) |  | inactive
Cc1cc(C)cc(Oc2nn[nH]n2)c1 |  | inactive
COc1ccc(CNC(=O)CN(CC2CCCO2)C(=O)CNS(=O)(=O)c2ccccc2)cc1 (centres undefined) |  | inactive
O=C(C1CCCCC1)N1CC(=O)N2CCc3ccccc3[C@@H]2C1 |  | 10 µM (active)
Cc1cccc(NC(=O)CSc2nc(-c3ccccc3)c(C#N)c(=O)[nH]2)c1C |  | inactive
O=C(COc1ccc2ccccc2c1Br)NNC(=O)Nc1ccccc1 |  | 5.62 µM (active)
COc1ccccc1NC(=O)CN1CCN(C2c3ccccc3-c3ccccc32)CC1 |  | 15.8 µM (active)
O=C(Nc1ccc2nc(SCc3ccc(Cl)cc3)sc2c1)c1ccccc1C(=O)N1CCOCC1 |  | inactive
CCNc1ncc2nc(-c3cccc(C#N)c3)c(=O)n(C)c2n1 |  | 2.51 µM (active)
O=C(CSc1nnc(-c2ccccc2)n1-c1ccccc1)c1cccs1 |  | 14.1 µM (active)
COc1ccc(C(=O)Nc2ccc(S(=O)(=O)N3CCOCC3)cc2)cc1OC |  | inactive
Nc1c(S(=O)(=O)O)cc(Nc2cccc(S(N)(=O)=O)c2)c2c1C(=O)c1ccccc1C2=O |  | 3.98 µM (active)
COc1ccccc1CNc1ncnc2ccc(-c3ccoc3)cc12 |  | 2.51 µM (active)
COc1cccc(-c2csc(N3CCN(C(=S)Nc4ccccc4)CC3)n2)c1 |  | 3.16 µM (active)
COc1ccc(Nc2ncc(C(=O)N3CCN(Cc4ccccc4)CC3)c3ccccc23)cc1 |  | inactive
CCNc1ncc2nc(-c3cn(C)c4ccccc34)c(=O)n(C)c2n1 |  | 0.1 µM (active)
COc1ccccc1CNc1ncnc2ccc(-c3ccccc3C#N)cc12 |  | 1.26 µM (active)
Cc1ccc(C2C3=C(CCCC3=O)Nc3nc(SCC(=O)NCc4ccco4)[nH]c(=O)c32)cc1 (centres undefined) |  | inactive
CN(C)Cc1ccc(-c2cc3onc(-c4ccccc4)c3c(=O)n2C)cc1 | -13.3% [at 11.4 µM] | 
O=C(c1ccncc1)N1CCC[C@@]2(CCN(c3ccccc3)C2)C1 |  | inactive
Cc1c(C)c(C)c(CC2(C)CSC2)c(CC2(C)CSC2)c1C | -16.1% [at 11.4 µM] | 
O=c1c(CCc2ccccc2)nc2cncnc2n1-c1ccccc1 |  | 15.8 µM (active)
O=C(c1cccc(F)c1)N1CCC[C@@]2(CCN(c3ccncc3)C2)C1 |  | inactive
COC(=O)N1CCC[C@@]2(CCN(c3ccccn3)C2)C1 |  | 15.8 µM (active)

SMILES | activity, negative = inhibition | AC50
CN(C)CC(O)COc1ccc(C(C)(C)c2ccc(OCC(O)CN(C)C)cc2)cc1 (centres undefined) |  | inactive
O=C(OCCCN1CCCCC1)c1ccc(O)cc1 | -21.1% [at 11.4 µM] | 
O=S(=O)(c1ccccc1)N1CCC2(CC1)CN(c1ccccn1)C2 |  | inactive
Cc1cc(C)n(-c2cc(N3CCN(C(=O)c4ccc(C(C)(C)C)cc4)CC3)ccc2[N+](=O)[O-])n1 |  | inactive
COC(=O)N/N=C\C=C\c1ccc2c(c1)OCO2 |  | inactive
Cc1c(NC(=O)CCCOc2ccccc2)cccc1[N+](=O)[O-] |  | 12.6 µM (active)
Cc1ccccc1[C@@H](OCCN(C)C)c1ccccc1 |  | inactive
O=C(NCCc1ccc(O)cc1)c1ccc(Cl)cc1 |  | 14.1 µM (active)
COc1cccc(NC(=O)CSc2nc3c(c(-c4ccco4)c2C#N)CCCC3)c1 |  | inactive
COc1cc2c(cc1OC)-c1cc(=Nc3c(C)cc(C)cc3C)n(C)c(=O)n1CC2 |  | inactive
Cc1n[nH]c(C)c1N=Nc1cc(Cl)ccc1Cl |  | 0.178 µM (active)
Cc1cccc(NC(=O)CSc2nnnn2C)n1 |  | 14.1 µM (active)
COCCn1c(Cc2ccccc2)nnc1SCc1nc2ccccc2c(=O)[nH]1 |  | inactive
C/C(CCC(=O)OC[C@@H]1O[C@H](C#Cc2ccccc2)C=C[C@@H]1Oc1ccc(C)cc1)=N/O[C@@H](C)CN1CCCc2nc(C)c(C)cc21 | -8.42% [at 11.4 µM] | 
COc1cccc(N2C(=O)C(CC(=O)Nc3ccccc3)N(C3CCCCC3)C2=O)c1 (centres undefined) |  | inactive
CCOc1ccc(C(=O)Nc2ccccc2N2CCCC2)cc1 |  | 2.82 µM (active)
C[N+]1(C)C[C@@H](O)C[C@@H]1C(=O)[O-] |  | inactive
Cc1cc(NC(=O)C2=C(O)c3ccccc3S(=O)(=O)N2C)no1 |  | inactive
CCN1C(=O)C2(SC(NC(C)=O)=NN2C(C)=O)c2cc(C)ccc21 (centres undefined) |  | inactive
CCOC(=O)CCN1C(=O)[C@H]2[C@H]3[C@H](O)[C@H](O)C/C(=N/OC/C=C(\C)CCC=C(C)C)[C@@H]3CC[C@@H]2C1=O | -2.33% [at 11.4 µM] | 
Cc1cc(C)c2c(N=NN(C)C)[nH]nc2n1 |  | 2.24 µM (active)
Cn1cc(-c2nc3cnc(N4CCNCC4)nc3n(C3CC3)c2=O)c2ccccc21 |  | 12.6 µM (active)
COC(=O)[C@H](C)NC(=O)C/C=C\[C@@H](C)[C@H]1C=C[C@H](O)[C@@H](CO)O1 | -5.17% [at 11.4 µM] | 
O=c1cc(CSc2ccccc2)[nH]c(=S)[nH]1 |  | inactive
